Experiment [1] can be described thus: compound effects on lung adenocarcinoma cell viability – A549, calcein-AM fluorescence, 48 h, basal, profiling panel (AID 1162). The conditions noted are these: higher = more signal.
A short description of experiment [2]: compound effects on differentiated 3T3-L1 adipocyte viability – cell-based, 3T3-L1 adipocytes, calcein-AM fluorescence, 48 h, basal, profiling panel (AID 1163). The conditions noted are these: 3T3-L1 adipocytes viability, higher = more signal.
Experiment [3] can be described thus: compound effects on hepatocellular carcinoma cell viability – HepG2, calcein-AM fluorescence, 48 h, basal, profiling panel (AID 1164). The settings on record: higher = more signal.
Experiment [4] is described as follows: compound effects on multiple myeloma cell viability – MM1S, calcein-AM fluorescence, 48 h, basal, profiling panel (AID 1165).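 Note: viability of MM1S multiple myeloma cells under basal unstimulated conditions.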 The settings on record: higher = more signal.
Experiment [5] is described as follows: calcein-AM signal in unstimulated myeloma cells – cell-based, calcein-AM fluorescence, 48 h, PK04 Diversity Set, profiling panel (AID 1166).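 Note: cells grown under basal conditions without added stimulus.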 The settings on record: RPMI8226 myeloma viability, higher = more signal.
The nature of experiment [6]: JC-1 mitochondrial signal, unstimulated HepG2 cells – cell-based, JC-1 fluorescence, 24 h, 100 nL compound, profiling panel (AID 1167). The conditions noted are these: HepG2 mitochondrial potential, higher = more signal.
Experiment [7] is described as follows: JC-1 mitochondrial signal, unstimulated adipocytes – cell-based, JC-1 fluorescence, 3T3-L1 adipocytes, 24 h, 100 nL compound, profiling panel (AID 1168). The settings on record: JC-1 mitochondrial fluorescence, higher = more signal, called active from +8 up or from −8 down.
Experiment [8] is described as follows: JC-1 mitochondrial signal, unstimulated myeloma cells – cell-based, JC-1 fluorescence, RPMI8226, 24 h, 100 nL compound, profiling panel (AID 1169). The conditions noted are these: JC-1 mitochondrial potential fluorescence, higher = more signal.
Experiment [9] can be described thus: JC-1 mitochondrial signal, unstimulated MM1S myeloma – cell-based, JC-1 fluorescence, 24 h, 100 nL compound, profiling panel (AID 1170). The conditions noted are these: MM1S mitochondrial potential, higher = more signal.
The nature of experiment [10]: resazurin metabolic signal in A549 cells – cell-based, resazurin fluorescence, 24 h, PK04 Diversity Set, profiling panel (AID 1171). The settings on record: A549 viability, higher = more signal, called active from +8 up or from −8 down.

Structures are written as SMILES. Active and inactive are the calls of the source.
Note: test concentration not given here.

Take `C=C(C)[C@@H]1CC=C(C(O)C2C=CC3C(=O)N(c4ccccc4)C(=O)C3N2Nc2ccccc2F)CC1` (stereo not given in full): the z-score in experiment [1] is -0.644; in [2], -0.466; in experiment [3], 0.27; in [4], -2.18; in experiment [5] it was 0.123; in [6], -1.05. Moreover, the z-score is -1.74 (inactive) in experiment [7], -0.872 in [8], -0.043 in experiment [9] and -0.35 (inactive) in [10].

With `Cc1ccc(S[C@]2(C(=O)NCC(F)(F)F)CC(=O)N(Cc3ccccc3)[C@@H]2c2ccc(CO)cc2I)cc1`, the z-score was 0.208 in experiment [1]; -0.649 in experiment [2]; -0.425 in experiment [3]; -1.84 in experiment [4]; -2.08 in experiment [5]; -1.75 in experiment [6]. Besides, the z-score in experiment [7] was -0.68 (inactive); in experiment [8], -0.797; in experiment [9] it was -1.59; in experiment [10], 0.589 (inactive).

On to `O=C(N1CCCCC1)[C@@]1(CCS(=O)(=O)c2ccccc2)COC(c2ccc(OCCCO)cc2)=N1`, for which the z-score in experiment [1] is 0.606; in experiment [2], -0.609; in experiment [3] it was 0.299; in experiment [4] it was -1.03; in [5], 0.0963; in experiment [6], 0.147. The z-score in experiment [7] was -0.328 (inactive); in experiment [8] it was -1.13; in experiment [9], -1.16; in experiment [10] it was 0.327 (inactive).

Consider `CN1C(=O)C2C=CC(C(O)c3cccc(O)c3)N(Nc3ccccc3)C2C1=O` (stereo not given), for which the z-score in [1] was -0.501; in [2], -0.58; in experiment [3] it was -0.333; in experiment [4], -1.58; in experiment [5], -1.67; in experiment [6], -0.579. The z-score in experiment [7] is 0.548 (inactive); in experiment [8], -0.419; in experiment [9] it was -0.179; in experiment [10] it was 0.0494 (inactive).

Consider `CC(C)C(=C=CC[C@H](O)c1cccc(OCCO)c1)C[C@H](O)c1cc(Cl)cc(Cl)c1O`, for which the z-score in experiment [1] was -0.105; in experiment [2] it was -0.903; in experiment [3] it was 0.142; in [4], -1.67; in experiment [5] it was 0.205; in experiment [6] it was 0.00345. Also, the z-score in [7] is 0.375 (inactive); in experiment [8] it was -0.527; in experiment [9], -0.826; in [10], 1.01 (inactive).

For the molecule `COc1ccccc1CN1C(=O)c2ccccc2[C@@]2(Cc3ccccc3N(CC(F)(F)F)C2=O)[C@@H]1c1ccc(CO)cc1`, the z-score in [1] was -0.912; in experiment [2], -0.744; in experiment [3] it was 0.162; in experiment [4], 0.291; in [5] it was -0.956; in experiment [6], -0.505. In addition, the z-score in [7] was -0.363 (inactive); in experiment [8], -0.0759; in [9], -0.946; in [10], -0.682 (inactive).

For `CCC[C@@H]1C[C@@]1(CCC)[C@@H](NC(=O)OCc1ccccc1)c1ccc(-c2ccccc2)cc1`, the z-score was -1.15 in experiment [1]; -1.15 in experiment [2]; 0.0422 in experiment [3]; -0.625 in experiment [4]; -1.43 in [5]; -0.862 in experiment [6]. Besides, the z-score in experiment [7] was 0.258 (inactive); in experiment [8] it was -0.325; in [9] it was -1.19; in experiment [10], 2.39 (inactive).

With `COCCOC(=O)N1C(=O)[C@@]2(c3cc(C#CC4=CCCCC4)ccc31)[C@H](c1ccccc1OCCO)N1[C@H](c3ccccc3)[C@H](c3ccccc3)OC(=O)[C@H]1[C@@H]2C(=O)Nc1nc2ccccc2s1`, the z-score in [1] is -0.0438; in experiment [2], 0.764; in experiment [3], 0.416; in experiment [4], -2.34; in experiment [5], -3.43; in experiment [6], -2.68. Also, the z-score in experiment [7] is 0.745 (inactive); in experiment [8] it was -0.759; in experiment [9] it was -1.08; in [10], -0.0954 (inactive).

In the case of `COc1cc(CO)cc(I)c1O[C@H]1C=C(C(=O)NCCO)C[C@@H](NCc2ccc(F)cc2)[C@@H]1O`, the z-score in experiment [1] was 0.56; in [2] it was 0.385; in experiment [3] it was 2.22; in [4], -2.35; in experiment [5], -0.456; in [6], 0.871. Further, the z-score in experiment [7] is -0.389 (inactive); in experiment [8], -0.251; in experiment [9], -2.07; in experiment [10], -0.183 (inactive).

With `COC(=O)c1ccc([C@H](NC(=O)c2ccco2)[C@]2(C)C[C@H]2C2CCCCC2)cc1`, the z-score was -1.13 in [1]; -1.2 in experiment [2]; -2.43 in experiment [3]; -2.65 in [4]; -3.28 in experiment [5]; -2.5 in [6]. Moreover, the z-score in experiment [7] was -1.02 (inactive); in experiment [8], -0.89; in experiment [9] it was -1.12; in [10] it was -2.55 (inactive).

Turning to `CO[C@H]1O[C@H](CO)[C@@H](OC(=O)Nc2ccccc2-c2ccccc2)[C@H](OC(=O)Nc2ccc3c(c2)OCO3)[C@H]1OC(=O)Nc1ccc2c(c1)OCO2`, the z-score is 0.673 in [1]; -0.31 in experiment [2]; -0.521 in experiment [3]; -1.02 in [4]; -2.75 in experiment [5]; 0.844 in experiment [6]. For the same molecule, the z-score in [7] is 1.48 (inactive); in experiment [8], -1.01; in experiment [9] it was 0.823; in experiment [10], 0.262 (inactive).

Consider `COCCOC(=O)N1C(=O)[C@@]2(c3cc(C#Cc4ccc(OC)cc4)ccc31)[C@H](c1ccccc1OCCO)N1[C@H](c3ccccc3)[C@H](c3ccccc3)OC(=O)[C@H]1[C@@H]2C(=O)N1CCCCCCC1`, for which the z-score was 0.161 in experiment [1]; 1.62 in experiment [2]; 1.19 in [3]; -0.248 in [4]; -0.584 in experiment [5]; 0.591 in experiment [6]. For the same molecule, the z-score in experiment [7] was 3.46 (inactive); in experiment [8], -0.686; in experiment [9], -1.16; in experiment [10], 0.375 (inactive).

In the case of `C[N+](C)(C)CCCCCCNC(=O)[C@H]1C[C@H]2C(=O)N[C@@H](Cc3ccccc3)C(=O)N2[C@H]1c1ccc(O)cc1`, the z-score in experiment [1] is -0.367; in experiment [2], -1.42; in experiment [3], 0.557; in experiment [4] it was 0.401; in experiment [5], 0.757; in experiment [6] it was -0.216. In addition, the z-score is 0.508 (inactive) in experiment [7], 0.21 in [8], -0.79 in [9] and -0.0203 (inactive) in [10].

With `CCCC[C@@H]1C[C@H]1[C@@H](NC(=O)c1ccccc1)c1ccc(C(F)(F)F)cc1`, the z-score in experiment [1] is -1.46; in [2], -0.999; in experiment [3] it was -0.959; in experiment [4], 0.256; in [5] it was -0.372; in [6], 0.494. The z-score in experiment [7] is -0.259 (inactive); in experiment [8] it was 0.677; in experiment [9] it was -1.24; in [10], -0.0143 (inactive).

(Values after PubChem BioAssay.)
